PubChem BioAssay (NCATS)
Records with an inconclusive call do not appear. The call rests on the fitted dose curve; in most records, active means well fitted inhibition curve with a large enough effect; inconclusive means small, poorly fitted or top-dose-only effect; inactive means no such curve, though single readings can be large or run the other way.

test: Primary qHTS for small molecule stabilizers of the endoplasmic reticulum resident proteome: Secreted ER Calcium Modulated Protein (SERCaMP) assay (AID 1508630); settings: SH-SY5Y GLuc-SERCaMP (Gaussia luciferase released on ER calcium loss) secretion, thapsigargin, luminescence; series mostly up to 38.4 µM; activity change, negative = inhibition: at the top concentration
In short: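 GLuc-SERCaMP-expressing SH-SY5Y cells, pretreated 16 h with compound, are challenged with thapsigargin to empty ER calcium stores; after 4 h, coelenterazine is added directly to the medium and luminescence is imaged.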
On the % scale 0 is the no-effect control and ±100 the full control effect.

Activity change, negative = inhibition, inactive:
Cc1ccccc1-c1nccc(NCc2cccs2)n1 18.1%, CN1CCN(c2ncc3nc(-c4ccc(F)cc4)c(=O)n(Cc4cccs4)c3n2)CC1 -8.93%, COc1ccc(-c2nc3cnc(N4CCN(C)CC4)nc3n(Cc3cccs3)c2=O)cc1 -22.5%, FC(F)(F)c1ccccc1-c1nc(NCCN2CCOCC2)c2ccccc2n1 -25%, COc1ccc(-c2nc3cnc(Oc4cccc(Cl)c4)nc3n(C3CC3)c2=O)cc1 -14.1%, N#CCCn1c(=O)c(-c2ccc(F)cc2)nc2cnc(N3CCOCC3)nc21 -23.2%, Cn1c(=O)c(-c2cccs2)nc2cnc(N3CCNCC3)nc21 -11.1%, CS(=O)(=O)Nc1cccc(-c2ccc3ncnc(NC4CC4)c3c2)c1 77%, CN1CCN(c2ncc3nc(CCc4ccccc4)c(=O)n(C4CC4)c3n2)CC1 -24.3%, COCCn1c(=O)cnc2cnc(Nc3ccccc3)nc21 101%, Cc1ccccc1-c1ccc2ncnc(NC3CC3)c2c1 -19.5%, c1cncc(CNc2ncncc2-c2cccnc2)c1 4.99%, Clc1ccccc1-c1nccc(NCc2cccs2)n1 17.8%, O=c1c(-c2ccc(F)cc2)nc2cnc(Oc3ccccc3)nc2n1Cc1cccs1 10.2%, FC(F)(F)c1ccccc1-c1nc(NCc2cccs2)c2ccccc2n1 -17.9%, COc1ccc(Oc2ncc3nc(-c4cn(C)c5ccccc45)c(=O)n(C4CC4)c3n2)cc1 3.69%, COc1ccc(-n2c(=O)c(-c3ccc(F)cc3)nc3cnc(N4CCOCC4)nc32)cc1 3.62%, CC(=O)NCCNc1ncnc2ccc(-c3ccoc3)cc12 2.75%, COCCNc1ncnc2ccc(-c3cccc(NS(C)(=O)=O)c3)cc12 -18.8%, c1csc(CNc2ncnc3ccc(-c4ccoc4)cc23)c1 -12.1%, Cc1ccccc1-c1cc(N2CCN(C)CC2)ncn1 21.1%, c1nc(NC2CCNCC2)c2cc(-c3ccoc3)ccc2n1 22.9%, COc1ncc2nc(-c3ccc(F)cc3)c(=O)n(C)c2n1 1.75%, COCCn1c(=O)c(-c2ccc(Cl)cc2)nc2cnc(Nc3ccccc3)nc21 22.9%, CN1CCN(c2ncc3nc(-c4ccc(Cl)cc4)c(=O)n(-c4ccccc4)c3n2)CC1 -27.5%, CN1CCN(c2ccnc(-c3ccoc3)n2)CC1 15.4%, COc1cccc(Cn2c(=O)c(-c3cccs3)nc3cnc(N(C)C)nc32)c1 -6.02%, Cc1nc2cnc(OCc3ccccc3)nc2n(C)c1=O 3.48%, COc1ccccc1CCn1c(=O)c(-c2cccc(F)c2)nc2cncnc21 -15.4%, CN(C)c1ncnc2ccc(-c3ccoc3)cc12 -21.1%, COc1cccc(Nc2ncc3nc(CCc4ccccc4)c(=O)n(C)c3n2)c1 20.3%, COCCNc1ncnc2ccc(-c3ccccc3C)cc12 -23.2%, COc1ccc(-c2nc3cnc(Oc4ccccc4)nc3n(CCC#N)c2=O)cc1 32.9%, COc1cccc(Nc2ncc3nc(-c4ccc(Cl)cc4)c(=O)n(C4CC4)c3n2)c1 22.5%, CCNc1ncc2nc(-c3cn(C)c4ccccc34)c(=O)n(C)c2n1 7.3%, CN1CCN(c2ncc3nc(-c4cccc(C#N)c4)c(=O)n(Cc4ccc(F)cc4)c3n2)CC1 -29.2%, COc1ccc(Oc2ncc3nc(-c4ccc(OC)cc4)c(=O)n(C)c3n2)cc1 -1.04%, Cc1nc2cnc(N3CCOCC3)nc2n(C[C@H]2CCCO2)c1=O -0.436%, COc1cccc(Cn2c(=O)c(-c3ccc(F)cc3)nc3cnc(OC)nc32)c1 10.1%
